JMJD2A Tudor inh = blocks the human JMJD2A Tudor domain; O75164; Potency, µM (titrated, usually from 114 µM), hits mostly inhibitors; 390,000 tested, 4.4% active; AID 504339; AlphaScreen JMJD2A-Tudor / H3K4me3 peptide binding; also: nearly all actives have a fitted effect of over 50% in size
Target sequence (O75164 whole entry, looked up, the tested form may be a part): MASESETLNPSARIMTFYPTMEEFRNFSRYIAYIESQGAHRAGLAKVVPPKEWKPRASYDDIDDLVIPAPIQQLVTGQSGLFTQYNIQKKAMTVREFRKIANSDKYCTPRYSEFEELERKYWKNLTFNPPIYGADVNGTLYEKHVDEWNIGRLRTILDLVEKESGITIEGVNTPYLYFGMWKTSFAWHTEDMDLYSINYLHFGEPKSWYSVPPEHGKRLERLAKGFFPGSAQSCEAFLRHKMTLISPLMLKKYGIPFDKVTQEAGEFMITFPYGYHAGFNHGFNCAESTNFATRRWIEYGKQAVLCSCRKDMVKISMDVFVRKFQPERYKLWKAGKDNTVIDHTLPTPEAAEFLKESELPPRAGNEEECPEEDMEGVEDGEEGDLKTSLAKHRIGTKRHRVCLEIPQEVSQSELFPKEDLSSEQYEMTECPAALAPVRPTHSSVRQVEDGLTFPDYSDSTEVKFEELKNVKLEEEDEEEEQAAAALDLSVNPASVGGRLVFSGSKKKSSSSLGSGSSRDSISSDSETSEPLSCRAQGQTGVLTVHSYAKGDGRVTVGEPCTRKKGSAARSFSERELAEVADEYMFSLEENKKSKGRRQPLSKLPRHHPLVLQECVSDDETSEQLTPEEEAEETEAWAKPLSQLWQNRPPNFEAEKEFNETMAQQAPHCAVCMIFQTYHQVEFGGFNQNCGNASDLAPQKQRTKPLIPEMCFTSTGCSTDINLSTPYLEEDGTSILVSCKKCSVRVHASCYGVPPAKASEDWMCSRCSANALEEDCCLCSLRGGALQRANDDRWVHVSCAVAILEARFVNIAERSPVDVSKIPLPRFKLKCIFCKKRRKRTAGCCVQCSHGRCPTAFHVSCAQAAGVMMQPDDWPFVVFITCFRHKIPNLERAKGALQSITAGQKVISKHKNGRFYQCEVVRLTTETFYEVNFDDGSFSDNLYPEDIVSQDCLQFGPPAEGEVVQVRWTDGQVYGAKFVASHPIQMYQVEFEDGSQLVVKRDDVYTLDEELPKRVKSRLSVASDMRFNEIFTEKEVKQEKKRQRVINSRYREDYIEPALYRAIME
G9a block = blocks human histone lysine methyltransferase G9a; Potency, µM (highest dose often 102 µM), actives largely listed as inhibitors; Q96KQ7; AID 504332; 350,000 tested, 8.8% active; G9a H3K9 monomethylation, AlphaScreen, 2 h; also: nearly all actives have a fitted effect of over 75% in size
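Using a bead-based AlphaScreen, monomethylated H3K9 product from 2 h room-temperature reactions (G9a 20 nM, peptide 500 nM, SAM 20 uM) was detected with 0.5 ug/mL rabbit anti-H3K9me1 antibody.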
HP1b chromo inh = inhibitors of HP1-beta chromodomain binding to methylated histone tails; P83916; AlphaScreen HP1-beta / biotin-H3K9me3 peptide binding; Potency, µM (top dose mostly 114 µM), most hits filed as inhibitors; 390,000 tested, 0.56% active; also: nearly all actives have a fitted effect of over 70% in size
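AlphaScreen: HP1-beta (50 nM) preformed 30 min with biotin-H3(1-18)K9me3 peptide (50 nM) in PBS pH 7.4, 0.01% Tween-20. Compound added for 30 min at RT, then streptavidin donor/nickel chelate acceptor beads (10 ug/mL) for 30 min.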
Sfp inh = inhibitors of Bacillus subtilis Sfp phosphopantetheinyl transferase. Potency, µM, actives largely listed as inhibitors. Biochemical Sfp PPTase activity, qHTS. 310,000 tested, 3.5% active. Q9F4F7;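 also: the enzyme is Sfp with the accession as filed and its product quenches rhodamine fluorescence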
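Fluorescence-quenching assay: 15 nM Sfp-PPTase preincubated 15 min at room temperature with compound, then 5 uM rhodamine-CoA and 12.5 uM BHQ-2-labelled YbbR peptide added. Fluorescence (ex 525/em 598 nm) read at start and after 30 min; difference gives rate.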
BAZ2B inh = blocks human BAZ2B. Q9UIF8. AlphaScreen BAZ2B-H3K14Ac peptide displacement. Potency, µM (top dose mostly 114 µM), hits mostly inhibitors. 360,000 tested, 4.4% active; also: nearly all actives have a fitted effect of over 60% in size
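Compounds, titrated to a top concentration of 110 uM, were incubated 30 min at room temperature with preformed BAZ2B/acetyl-K14 H3 peptide complex (50 nM each). Proximity signal was measured by AlphaScreen after 20 min with beads.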
PLK1 PBD inh = blocks phosphopeptide binding to human PLK1 polo-box domain | P53350 | Plk1 PBD binding of FITC phosphopeptide, fluorescence polarization | Potency, µM, actives largely listed as inhibitors | 360,000 tested, 2.8% active | AID 720504; also: series mostly up to about 57 µM; nearly all actives have a fitted effect of over 65% in size
Large screens that a line does not name were inactive; ! = not active in a repeat. Sampled rows, rich in hits. Any-hit rate of the full collection: about 12%. Calls follow the shape of the dose curve; as a rule, active = well fitted curve in the direction sought with a large enough effect; inconclusive = small, poorly fitted or top-dose-only effect, or another doubt; inactive = no such curve, though single readings can be large; an effect the other way counts as inactive or inconclusive.

CCCCCCCC1=Cc2ccccc2C(C(C(=O)OC)C(=O)OC)N1C(=O)OC (stereo unspecified)	none (no result: JMJD2A Tudor inh, G9a block, HP1b chromo inh, BAZ2B inh, PLK1 PBD inh)
COc1ccc(N2C(=O)c3ccccc3NC2(C)C)cc1	none
CCN(CC)S(=O)(=O)c1ccc(OC)c(NC(=O)/C=C/c2ccco2)c1	HP1b chromo inh inconclusive, Sfp inh 25µM, BAZ2B inh 71µM, PLK1 PBD inh inconclusive (no result: G9a block)
O=C(NCc1ccccc1Cl)c1cnc2n(c1=O)CCS2	G9a block 56µM, Sfp inh inconclusive
Cc1nc2c(OCCC3CCCCC3)cccn2c1N(C)C(=O)CCC1CCCC1	none (no result: JMJD2A Tudor inh, G9a block, HP1b chromo inh, Sfp inh, BAZ2B inh)
CCc1nnc(NC(=O)CN2CCN(Cc3ccccc3C)CC2)s1	none (no result: G9a block)
CC(C)(C)c1ccc(CC(=O)N2CCC2(C)C(=O)NS(=O)(=O)c2cccc(F)c2)cc1 (stereo unspecified)	none (no result: JMJD2A Tudor inh, G9a block, HP1b chromo inh, Sfp inh, BAZ2B inh)
CCOC(=O)Cc1csc(NC(=O)c2ccc(Br)cc2)n1	BAZ2B inh inconclusive (no result: G9a block)
COc1ccc(Nc2nc(N3CCCCC3)c3ccccc3n2)cc1	JMJD2A Tudor inh inconclusive, G9a block inconclusive, Sfp inh 50µM, BAZ2B inh inconclusive
O=Cc1cc2cc3c(cc2nc1Cl)OCCO3	none
COc1ccc(/C=N/Nc2nc(Nc3ccccc3)nc(N3CCCC3)n2)cc1	none (no result: BAZ2B inh)
Cc1ccc(S(=O)(=O)N2CCOCC2)cc1C(=O)NC(=S)N1CC(C)OC(C)C1 (stereo unspecified)	G9a block 32µM
Fc1cccc(Nc2ncnc3sc4c(c23)CCC4)c1	G9a block 20µM, Sfp inh inconclusive
O=C(O)c1ccc(OCCn2ccnc2)cc1	JMJD2A Tudor inh inconclusive, G9a block inconclusive, BAZ2B inh 79µM
COc1ccc(C2=CC(=O)OC3(CCCC3)O2)cc1	G9a block 45µM, BAZ2B inh inconclusive
CCOc1cc(/C=C2\SC(=O)N=C2N)ccc1O	none
Cc1nc2nc(CNC(=O)c3cccc(F)c3)nn2c(C)c1CCC(=O)Nc1ccc(F)cc1	none (no result: Sfp inh, PLK1 PBD inh)
CN1CCN(CCCN2c3ccccc3Sc3ccc(Cl)cc32)CC1	JMJD2A Tudor inh 44.7µM, G9a block 15.8µM!, HP1b chromo inh inconclusive, Sfp inh inconclusive, BAZ2B inh 20µM
CC1=CC(c2ccc(Cl)cc2)n2nc(NC(=O)CCCC(=O)O)nc2N1 (stereo unspecified)	JMJD2A Tudor inh 25µM, G9a block 50µM, BAZ2B inh inconclusive
COc1ccc(-c2c(C)n([O-])c(C)c(C)[n+]2=O)cc1	JMJD2A Tudor inh inconclusive, PLK1 PBD inh 23.8µM
CCOC(=O)C1CCN(C(=O)c2cccc(NS(=O)(=O)c3ccc(Br)cc3)c2)CC1	none (no result: Sfp inh)
CC(=O)Nc1nc2n(n1)C(c1ccc(F)cc1)C=C(c1ccc(Cl)cc1)N2 (stereo unspecified)	G9a block inconclusive, BAZ2B inh inconclusive (no result: Sfp inh, PLK1 PBD inh)
CC(=O)C1=C(C)NC2(O)c3ccccc3C(=O)C12O (stereo unspecified)	none
Nc1ccc2c(S(=O)(=O)O)cccc2c1S(=O)(=O)O	none (no result: G9a block, Sfp inh, BAZ2B inh)
COc1ccccc1Nc1nn2c(=O)c3ccc(C(=O)NCc4cccnc4)cc3nc2s1	BAZ2B inh 56µM (no result: JMJD2A Tudor inh, HP1b chromo inh, PLK1 PBD inh)
O=C(CC1SC2=NCCN2C1=O)Nc1ccccc1 (stereo unspecified)	none
CCC(=O)c1ccc2c(c1)N(CCCN1CCN(CCO)CC1)c1ccccc1S2	G9a block inconclusive, Sfp inh 79.4µM (no result: JMJD2A Tudor inh, HP1b chromo inh, BAZ2B inh, PLK1 PBD inh)
O=C1CC(c2ccco2)Cc2nc(N3CCc4ccccc4C3)ncc21 (stereo unspecified)	G9a block 45µM, Sfp inh 25µM, BAZ2B inh inconclusive
COc1cc(C=c2c3ccccc3n3c2cc(-c2ccccc2)[n+]3C)cc(OC)c1OC	JMJD2A Tudor inh 31.6µM, HP1b chromo inh inconclusive, PLK1 PBD inh 4.74µM (no result: G9a block, Sfp inh, BAZ2B inh)
CCOc1ccccc1CN(Cc1ccco1)S(=O)(=O)c1ccc(-n2cnnn2)c(OC)c1	G9a block 8.91µM
COc1cc(CNCCc2ccccc2)ccc1OCc1ccc(Cl)nc1	none
CCOC(=O)C1=C(C)Nc2ccccc2N=C1NC(=O)c1ccc(Cl)c(S(=O)(=O)N2CCCC2)c1	G9a block inconclusive (no result: BAZ2B inh)
O=S(=O)(Nc1ccc(N2CCOCC2)cc1)c1ccc(Cl)s1	G9a block inconclusive
Cc1ccc(NC2=C(C(=O)c3ccccc3)N(C)S(=O)(=O)c3ccccc32)cc1	JMJD2A Tudor inh inconclusive, HP1b chromo inh inconclusive, BAZ2B inh 25µM
COc1ccccc1/C=C/CN1CCCCC1	JMJD2A Tudor inh 1.4µM, G9a block 28µM, HP1b chromo inh inconclusive, BAZ2B inh 79µM
O=C1CSC(=S)N1c1cccc(Cl)c1	PLK1 PBD inh inconclusive
COc1ccc(CNC(=O)CN(C(=O)CCC(=O)Nc2ccccn2)c2ccc(C)cc2)cc1	JMJD2A Tudor inh 56µM, PLK1 PBD inh inconclusive
O=C(CSc1cccc[n+]1[O-])N1CCc2ccccc21	G9a block 56µM
O=[N+]([O-])c1ccccc1S(=O)(=O)NCc1cccnc1	PLK1 PBD inh 27µM
CC(=O)c1sc(NC(=O)C2CCCN2S(=O)(=O)c2ccccc2F)nc1C (stereo unspecified)	none (no result: Sfp inh)
O=C(/C=C/c1ccc(Br)cc1)NC(=S)NNC(=O)c1ccco1	G9a block inconclusive
Cc1cc(C)c(C)c(OCCn2ccnc2)c1	G9a block inconclusive
Cc1c(/C=C(\CC(=O)O)c2nc3ccccc3s2)cc(C#N)n1C	G9a block inconclusive, Sfp inh inconclusive, PLK1 PBD inh 26.7µM
Cc1csc(NC(=O)c2nc3nc(C)cc(C)n3n2)n1	JMJD2A Tudor inh 79µM, G9a block inconclusive, BAZ2B inh inconclusive
CCCCCCC(=O)Cc1cc(OC)c(OC)cc1/C=C(/C(C)=O)C(=O)OC	none (no result: JMJD2A Tudor inh, G9a block, HP1b chromo inh, BAZ2B inh, PLK1 PBD inh)
O=C(CSc1nnc(Nc2ccccc2)s1)NCc1cccs1	G9a block 40µM
Cc1ccccc1NC(=O)Cc1nnc(SCC(=O)NC2=NCCS2)n1C	JMJD2A Tudor inh 25.1µM, G9a block inconclusive
O=C(Nc1ccccc1)c1cc(C2CCCN(C(=O)c3cccs3)C2)on1 (stereo unspecified)	none (no result: JMJD2A Tudor inh, G9a block, HP1b chromo inh, Sfp inh, BAZ2B inh)
O=C(NCc1n[nH]c(=S)n1-c1ccc(Br)cc1)c1cccs1	JMJD2A Tudor inh 25.1µM, G9a block 10µM, PLK1 PBD inh inconclusive
Cc1oc(-c2ccc(Cl)cc2)cc1-c1nn2c(-c3ccoc3C)nnc2s1	JMJD2A Tudor inh inconclusive, G9a block inconclusive, Sfp inh 10µM, PLK1 PBD inh inconclusive
Cc1ccc(S(=O)(=O)O)cc1C	none (no result: JMJD2A Tudor inh, HP1b chromo inh, BAZ2B inh, PLK1 PBD inh)
Cc1ccccc1OCC(=O)NC(=S)Nc1ccc(N2CCOCC2)c(Cl)c1	G9a block inconclusive
Nc1nc2c(ncn2C2CC(O)C(CO)O2)c(=O)[nH]1 (stereo unspecified)	none (no result: JMJD2A Tudor inh, G9a block, HP1b chromo inh, BAZ2B inh, PLK1 PBD inh)
CC(/C=C1\SC(=S)N(CCCC(=O)Nc2ccc(C(=O)O)cc2)C1=O)=C\c1ccccc1	JMJD2A Tudor inh inconclusive, G9a block 13µM, BAZ2B inh 40µM, PLK1 PBD inh inconclusive
